PubChem BioAssay (Tox21)
Where “and” joins values, the source holds several entries; their conditions need not be identical. Equal values may be shown once. Records with an inconclusive call do not appear. Where a call stands in place of a potency, no number is given. The source holds several records for some structures; these can differ, active in one and inactive in another. Calls of active or inactive are those of the source. Calls come from the whole dose curve; as a rule, active = well fitted curve in the direction sought with a large enough effect in the repeat runs; inconclusive = weak or mixed curves; inactive = no such curve, though single readings can be large; an effect the other way counts as inactive or inconclusive.

The compounds below were run against Cytochrome P450 2C9 (Homo sapiens) (UniProt P11712) (assay: Cytochrome P450 Family 2 Subfamily C Member 9 (CYP2C9) small molecule antagonists: luciferase reporter qHTS assay (AID 1671198; note: potency is the fitted concentration of half-maximal effect)). Details: P450-Glo CYP2C9 enzyme assay, luciferin luminescence; series mostly up to 115 µM.
Cytochrome P450 2C9 (Homo sapiens), sequence (P11712 whole entry, looked up): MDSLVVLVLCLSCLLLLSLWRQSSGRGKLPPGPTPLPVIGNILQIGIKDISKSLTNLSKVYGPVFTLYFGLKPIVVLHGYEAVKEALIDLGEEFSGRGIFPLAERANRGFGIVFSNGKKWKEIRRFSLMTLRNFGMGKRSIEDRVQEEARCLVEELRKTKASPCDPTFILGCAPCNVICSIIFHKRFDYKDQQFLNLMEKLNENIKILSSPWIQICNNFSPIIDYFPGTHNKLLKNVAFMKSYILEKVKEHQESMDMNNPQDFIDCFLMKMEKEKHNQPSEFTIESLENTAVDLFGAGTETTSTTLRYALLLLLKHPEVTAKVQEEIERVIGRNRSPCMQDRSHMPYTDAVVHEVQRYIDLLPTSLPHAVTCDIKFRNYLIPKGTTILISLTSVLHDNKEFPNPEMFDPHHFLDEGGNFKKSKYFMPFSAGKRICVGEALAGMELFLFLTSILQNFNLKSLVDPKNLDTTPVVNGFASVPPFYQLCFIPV
In short: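 P450-Glo proluciferin substrate with CYP2C9 enzyme; 10 min RT preincubation, then NADPH regeneration 1 h at 37C; luciferin detection reagent 20 min RT, luminescence in relative luminescence units.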
Note: nearly all actives have a fitted effect of over 50% in size.

Row | Compound | Potency
1 | CCOP(=S)(OCC)Oc1cc(C)nc(C(C)C)n1 | 35.8 µM (active) and 2.83 µM (active) and 2.45 µM (active)
2 | Nc1cc(Cl)cc(Cl)c1 | inactive
3 | O=C(O)C1C(C(=O)O)C2(Cl)C(Cl)=C(Cl)C1(Cl)C2(Cl)Cl (centres undefined) | inactive
4 | [N-]=[N+]=CC(=O)OC[C@H](N)C(=O)O | inactive
5 | CN(C)NC(=O)CCC(=O)O | inactive
6 | CC(=O)C1CCOC1=O (centres undefined) | inactive
7 | O=C(O)Cc1ccccc1 | inactive
8 | COP(=S)(OC)Oc1ccc(SC)c(C)c1 | 7.02 µM (active) and 6.33 µM (active) and 6.92 µM (active)
9 | c1ccc2c(c1)CCCC2 | inactive
10 | CC(=O)/C=C/c1ccccc1 | inactive
11 | N#Cc1cccc(C#N)c1 | inactive
12 | Nc1cccc(Cl)c1 | 71.8 µM (active) and inactive
13 | Nc1nc(N)nc(NC2CC2)n1 | inactive
14 | Cc1ccc(N=C=O)cc1N=C=O | 36.5 µM (active) and 25.1 µM (active) and 79.6 µM (active)
15 | CN(C)C(=O)Cl | inactive
16 | C=CC#N | inactive
17 | CC[N+](=O)[O-] | inactive
18 | O=C(O)C(Br)Br | inactive

These compounds were tested against Cytochrome P450 1A2 (Homo sapiens) (UniProt P05177) (assay: Cytochrome P450 Family 1 Subfamily A Member 2 (CYP1A2) small molecule antagonists: luciferase reporter qHTS assay (AID 1671199; note: potency is the fitted concentration of half-maximal effect)). Details: P450-Glo CYP1A2 enzyme, luciferin luminescence, 1 h; series mostly up to 115 µM.
Cytochrome P450 1A2 (Homo sapiens), sequence (P05177 whole entry, looked up): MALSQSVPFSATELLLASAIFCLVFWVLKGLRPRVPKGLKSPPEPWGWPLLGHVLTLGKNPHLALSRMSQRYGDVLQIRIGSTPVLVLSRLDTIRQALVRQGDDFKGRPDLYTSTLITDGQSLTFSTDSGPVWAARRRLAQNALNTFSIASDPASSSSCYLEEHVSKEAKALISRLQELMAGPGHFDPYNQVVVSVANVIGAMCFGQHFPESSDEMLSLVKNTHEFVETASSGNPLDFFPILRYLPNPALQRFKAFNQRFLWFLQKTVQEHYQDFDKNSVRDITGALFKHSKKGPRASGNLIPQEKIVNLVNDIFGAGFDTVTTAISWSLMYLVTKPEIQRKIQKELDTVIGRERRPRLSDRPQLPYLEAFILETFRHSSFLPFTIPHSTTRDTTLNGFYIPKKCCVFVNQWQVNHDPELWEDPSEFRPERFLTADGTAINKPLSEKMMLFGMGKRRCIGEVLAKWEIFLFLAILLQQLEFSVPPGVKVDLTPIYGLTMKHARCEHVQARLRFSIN
In short: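 Signal from luciferin formed by CYP1A2 from a proluciferin substrate is read as luminescence, expressed in relative luminescence units. Compounds sit with enzyme 10 min, NADPH-driven reaction runs 1 h, all at room temperature.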

Row | Compound | Potency
19 | C=CCN=C=S | inactive
20 | CCOP(=S)(OCC)Oc1cc(C)nc(C(C)C)n1 | 6.33 µM (active) and 4.07 µM (active)
21 | Nc1cc(Cl)cc(Cl)c1 | 21.6 µM (active) and 28.3 µM (active)
22 | O=C(O)C1C(C(=O)O)C2(Cl)C(Cl)=C(Cl)C1(Cl)C2(Cl)Cl (centres undefined) | inactive
23 | N#Cc1ccccn1 | inactive
24 | [N-]=[N+]=CC(=O)OC[C@H](N)C(=O)O | inactive
25 | CN(C)NC(=O)CCC(=O)O | inactive
26 | CC(=O)C1CCOC1=O (centres undefined) | inactive
27 | O=C(O)Cc1ccccc1 | 63.4 µM (active) and inactive
28 | COP(=S)(OC)Oc1ccc(SC)c(C)c1 | 1.98 µM (active) and 2.24 µM (active) and 1.62 µM (active)
29 | c1ccc2c(c1)CCCC2 | inactive
30 | CC(=O)/C=C/c1ccccc1 | 31.7 µM (active) and 39.9 µM (active)
31 | C/C=C/c1ccc2c(c1)OCO2 | 39.9 µM (active)
32 | Cc1cccc(C)c1N | inactive
33 | COc1nc(NC(C)C)nc(NC(C)C)n1 | 31.8 µM (active) and 28.3 µM (active)
34 | N#Cc1cccc(C#N)c1 | inactive
35 | Nc1cccc(Cl)c1 | 40.4 µM (active) and inactive
36 | OC[C@@H](O)[C@H]1O[C@@H]2O[C@H](C(Cl)(Cl)Cl)O[C@@H]2[C@H]1O | inactive
37 | COP(=S)(OC)SCN1C(=O)c2ccccc2C1=O | 10.1 µM (active) and 10 µM (active) and 6.92 µM (active)
38 | Nc1nc(N)nc(NC2CC2)n1 | inactive
39 | Cc1ccc(N=C=O)cc1N=C=O | 36.5 µM (active) and 35.5 µM (active)
40 | CC(C)CCCCCCOC(=O)c1ccccc1C(=O)OCCCCCCC(C)C | 63.2 µM (active)
41 | CN(C)C(=O)Cl | inactive
42 | Cc1ccc(O)c(C)c1 | 70 µM (active) and 29.5 µM (active)
43 | C=CC#N | inactive
44 | CCCCCCCCCCCCCCCCCC(=O)O | 2.5 µM (active) and inactive
45 | CC12CC1(C)C(=O)N(c1cc(Cl)cc(Cl)c1)C2=O (centres undefined) | 9.99 µM (active) and 14.2 µM (active)
46 | C=C(C)C(=O)OCC(CC)CCCC (centres undefined) | inactive
47 | CC[N+](=O)[O-] | inactive
48 | O=C(O)C(Br)Br | inactive

What follows are compounds tested against Voltage-gated inwardly rectifying potassium channel KCNH2 (Homo sapiens) (UniProt Q12809) (assay: Human Ether-a-go-go-Related Gene (hERG) channel small molecule antagonists: fluorescence cell-based qHTS assay (AID 1671200;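 note: hERG-expressing U2OS cells given a thallium stimulus after FluxOR II dye loading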)). Details: hERG-U2OS cells, FluxOR thallium flux fluorescence; series mostly up to 76.8 µM.
Voltage-gated inwardly rectifying potassium channel KCNH2 (Homo sapiens), sequence (Q12809 whole entry, looked up): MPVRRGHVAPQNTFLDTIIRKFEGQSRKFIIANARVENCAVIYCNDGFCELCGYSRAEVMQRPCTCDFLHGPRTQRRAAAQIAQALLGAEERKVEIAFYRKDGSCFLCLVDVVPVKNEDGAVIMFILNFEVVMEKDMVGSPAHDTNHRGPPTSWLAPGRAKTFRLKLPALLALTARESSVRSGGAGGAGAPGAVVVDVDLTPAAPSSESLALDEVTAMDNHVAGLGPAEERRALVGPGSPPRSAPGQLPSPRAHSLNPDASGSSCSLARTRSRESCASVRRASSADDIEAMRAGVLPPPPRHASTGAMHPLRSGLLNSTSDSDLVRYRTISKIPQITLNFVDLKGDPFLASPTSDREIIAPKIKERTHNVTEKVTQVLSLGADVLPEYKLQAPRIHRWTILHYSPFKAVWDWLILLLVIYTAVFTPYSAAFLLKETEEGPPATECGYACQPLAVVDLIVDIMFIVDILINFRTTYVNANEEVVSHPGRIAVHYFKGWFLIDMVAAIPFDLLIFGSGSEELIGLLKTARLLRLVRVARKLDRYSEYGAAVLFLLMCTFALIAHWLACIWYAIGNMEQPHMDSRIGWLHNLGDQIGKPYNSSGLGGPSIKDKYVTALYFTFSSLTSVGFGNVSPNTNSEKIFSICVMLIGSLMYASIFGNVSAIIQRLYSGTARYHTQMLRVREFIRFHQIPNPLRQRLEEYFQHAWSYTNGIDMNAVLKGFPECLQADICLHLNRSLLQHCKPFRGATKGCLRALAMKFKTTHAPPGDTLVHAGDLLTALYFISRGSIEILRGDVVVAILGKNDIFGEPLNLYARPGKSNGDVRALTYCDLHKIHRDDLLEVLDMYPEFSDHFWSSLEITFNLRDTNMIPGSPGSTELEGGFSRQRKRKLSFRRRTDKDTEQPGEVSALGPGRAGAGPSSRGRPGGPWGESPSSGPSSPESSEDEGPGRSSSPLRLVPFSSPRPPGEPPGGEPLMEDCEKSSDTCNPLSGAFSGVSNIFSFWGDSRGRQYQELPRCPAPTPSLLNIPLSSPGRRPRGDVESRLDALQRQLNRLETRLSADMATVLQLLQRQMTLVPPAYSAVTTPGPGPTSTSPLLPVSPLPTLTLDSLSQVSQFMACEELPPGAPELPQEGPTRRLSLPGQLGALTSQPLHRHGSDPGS
In short: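 Fluorescence at 540 nm emission (480 nm excitation) was recorded kinetically for 2 min at 1-second intervals once the thallium-containing stimulus reached cells previously loaded with FluxOR II dye.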

Row | Compound | Potency
49 | C=CCN=C=S | inactive
50 | CCOP(=S)(OCC)Oc1cc(C)nc(C(C)C)n1 | inactive
51 | Nc1cc(Cl)cc(Cl)c1 | inactive
52 | O=C(O)C1C(C(=O)O)C2(Cl)C(Cl)=C(Cl)C1(Cl)C2(Cl)Cl (centres undefined) | inactive
53 | N#Cc1ccccn1 | inactive
54 | [N-]=[N+]=CC(=O)OC[C@H](N)C(=O)O | inactive
55 | CN(C)NC(=O)CCC(=O)O | inactive
56 | CC(=O)C1CCOC1=O (centres undefined) | inactive
57 | O=C(O)Cc1ccccc1 | inactive
58 | COP(=S)(OC)Oc1ccc(SC)c(C)c1 | inactive
59 | c1ccc2c(c1)CCCC2 | inactive
60 | CC(=O)/C=C/c1ccccc1 | inactive
61 | C/C=C/c1ccc2c(c1)OCO2 | inactive
62 | Cc1cccc(C)c1N | inactive
63 | COc1nc(NC(C)C)nc(NC(C)C)n1 | inactive
64 | N#Cc1cccc(C#N)c1 | inactive

Row | Compound | Potency
65 | Nc1cccc(Cl)c1 | inactive
66 | OC[C@@H](O)[C@H]1O[C@@H]2O[C@H](C(Cl)(Cl)Cl)O[C@@H]2[C@H]1O | inactive
67 | COP(=S)(OC)SCN1C(=O)c2ccccc2C1=O | inactive
68 | Nc1nc(N)nc(NC2CC2)n1 | inactive
69 | Cc1ccc(N=C=O)cc1N=C=O | inactive
70 | CC(C)CCCCCCOC(=O)c1ccccc1C(=O)OCCCCCCC(C)C | inactive
71 | CN(C)C(=O)Cl | inactive
72 | Cc1ccc(O)c(C)c1 | inactive
73 | NNc1ccccc1 | inactive
74 | C=CC#N | inactive
75 | CCCCCCCCCCCCCCCCCC(=O)O | inactive
76 | CC12CC1(C)C(=O)N(c1cc(Cl)cc(Cl)c1)C2=O (centres undefined) | inactive
77 | C=C(C)C(=O)OCC(CC)CCCC (centres undefined) | inactive
78 | CC[N+](=O)[O-] | inactive
79 | O=C(O)C(Br)Br | inactive
